Results reported in PubChem BioAssay AID1159580 (chemical genetic matrix, 2015).
About 2,000 (36%) of roughly 5,500 compounds were called active. Not shown: some 18% with an inconclusive outcome. Rule as the data show it: active = normalized growth mostly below about 0.91 (no sharp cut-off); inconclusive = no clear call, values can overlap the other calls; inactive = mostly above about 0.92. Some of the results follow.

Assay: chemical genetic growth profiling, strain panel (AID 1159580);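 also: tested at 20 µM; growth read once vehicle control cultures reached saturation at 30 °C; 1 = growth at the plate median or of vehicle wells; lower values mean less growth of the strain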
Conditions: growth OD

Measured: normalized growth

CN1CCC[C@H]1c1cccnc1
inactive: S. cerevisiae deletion strains, locus YJR075W, strain HOC1, stronger effect = lower value 0.999 | S. cerevisiae deletion strains, locus YKL009W, strain mrt4, stronger effect = lower value 0.975 | S. cerevisiae deletion strains, locus YKL068W, stronger effect = lower value 0.983 | S. cerevisiae deletion strains, locus YKL085W, strain MDH1 (second series), stronger effect = lower value 0.984 | S. cerevisiae deletion strains, locus YKL085W, strain MDH1, stronger effect = lower value 0.984 | S. cerevisiae deletion strains, locus YKL160W, strain elf1, stronger effect = lower value 1.01 | S. cerevisiae deletion strains, locus YKL190W, strain CNB1, stronger effect = lower value 1 | S. cerevisiae deletion strains, locus YKR001C, strain vps1, stronger effect = lower value 0.986 | S. cerevisiae deletion strains, locus YKR026C, strain gcn3, stronger effect = lower value 1.04 | S. cerevisiae deletion strains, locus YKR091W, strain srl3, stronger effect = lower value 1.02 | S. cerevisiae deletion strains, locus YLL001W, strain dnm1, stronger effect = lower value 1.05 | S. cerevisiae deletion strains, locus YLL026W, stronger effect = lower value 1.02 | S. cerevisiae deletion strains, locus YLL041C, strain sdh2, stronger effect = lower value 1.02 | S. cerevisiae deletion strains, locus YLR027C, strain aat2, stronger effect = lower value 1.01 | S. cerevisiae deletion strains, locus YLR039C, strain RIC1, stronger effect = lower value 0.981 | S. cerevisiae deletion strains, locus YLR058C, strain SHM2, stronger effect = lower value 0.987 | S. cerevisiae deletion strains, locus YLR102C, strain apc9, stronger effect = lower value 0.995 | S. cerevisiae deletion strains, locus YLR113W, strain HOG1, stronger effect = lower value 0.921 | S. cerevisiae deletion strains, locus YLR221C, strain rsa3, stronger effect = lower value 1.04 | S. cerevisiae deletion strains, locus YLR258W, strain gsy2, stronger effect = lower value 1.02 | S. cerevisiae deletion strains, locus YLR262C, strain YPT6 (second series), stronger effect = lower value 1.04 | S. cerevisiae deletion strains, locus YLR262C, strain YPT6, stronger effect = lower value 1.01 | S. cerevisiae deletion strains, locus YLR268W, strain sec22, stronger effect = lower value 1 | S. cerevisiae deletion strains, locus YLR320W, strain mms22, stronger effect = lower value 1.03 | S. cerevisiae deletion strains, locus YLR330W, strain CHS5, stronger effect = lower value 0.987 | S. cerevisiae deletion strains, locus YLR342W, strain FKS1 (second series), stronger effect = lower value 0.976 | S. cerevisiae deletion strains, locus YLR342W, strain FKS1, stronger effect = lower value 1.02 | S. cerevisiae deletion strains, locus YLR357W, strain rsc2, stronger effect = lower value 1.04 | S. cerevisiae deletion strains, locus YLR370C, strain arc18, stronger effect = lower value 1.03 | S. cerevisiae deletion strains, locus YLR371W, strain rom2, stronger effect = lower value 0.99 | S. cerevisiae deletion strains, locus YLR384C, strain iki3, stronger effect = lower value 1.04 | S. cerevisiae deletion strains, locus YLR418C, strain cdc73, stronger effect = lower value 1.02 | S. cerevisiae deletion strains, locus YML016C, strain PPZ1, stronger effect = lower value 0.99 | S. cerevisiae deletion strains, locus YML032C, strain rad52, stronger effect = lower value 0.999 | S. cerevisiae deletion strains, locus YML120C, strain ndi1, stronger effect = lower value 1.03 | S. cerevisiae deletion strains, locus YML124C, strain tub3, stronger effect = lower value 0.992 | S. cerevisiae deletion strains, locus YMR058W, strain fet3, stronger effect = lower value 1.03 | S. cerevisiae deletion strains, locus YMR078C, strain ctf18, stronger effect = lower value 0.979 | S. cerevisiae deletion strains, locus YMR125W, strain sto1, stronger effect = lower value 1.05 | S. cerevisiae deletion strains, locus YMR129W, stronger effect = lower value 1.04 | S. cerevisiae deletion strains, locus YMR205C, strain PFK2, stronger effect = lower value 1.03 | S. cerevisiae deletion strains, locus YMR223W, strain ubp8, stronger effect = lower value 0.978 | S. cerevisiae deletion strains, locus YMR231W, strain pep5, stronger effect = lower value 1.03 | S. cerevisiae deletion strains, locus YMR263W, strain SAP30, stronger effect = lower value 1.02 | S. cerevisiae deletion strains, locus YMR307W, strain GAS1, stronger effect = lower value 0.946 | S. cerevisiae deletion strains, locus YNL067W, strain RPL9B, stronger effect = lower value 1.02 | S. cerevisiae deletion strains, locus YNL071W, strain lat1, stronger effect = lower value 1.04 | S. cerevisiae deletion strains, locus YNL128W, strain TEP1, stronger effect = lower value 1.02 | S. cerevisiae deletion strains, locus YNL153C, strain GIM3, stronger effect = lower value 1.02 | S. cerevisiae deletion strains, locus YNL183C, strain NPR1, stronger effect = lower value 0.938 | S. cerevisiae deletion strains, locus YNL209W, strain ssb2, stronger effect = lower value 1.03 | S. cerevisiae deletion strains, locus YNL233W, strain BNI4, stronger effect = lower value 1.01 | S. cerevisiae deletion strains, locus YNL248C, strain rpa49, stronger effect = lower value 1.03 | S. cerevisiae deletion strains, locus YNL250W, strain rad50, stronger effect = lower value 0.988 | S. cerevisiae deletion strains, locus YNL271C, strain bni1, stronger effect = lower value 0.985 | S. cerevisiae deletion strains, locus YNL298W, strain CLA4, stronger effect = lower value 1 | S. cerevisiae deletion strains, locus YNL307C, strain MCK1, stronger effect = lower value 1 | S. cerevisiae deletion strains, locus YNL322C, strain KRE1 (second series), stronger effect = lower value 1.04 | S. cerevisiae deletion strains, locus YNL322C, strain KRE1, stronger effect = lower value 0.992 | S. cerevisiae deletion strains, locus YNR049C, strain mso1, stronger effect = lower value 1.02 | S. cerevisiae deletion strains, locus YNR052C, strain pop2, stronger effect = lower value 0.972 | S. cerevisiae deletion strains, locus YOL006C, strain TOP1, stronger effect = lower value 0.988 | S. cerevisiae deletion strains, locus YOL012C, strain htz1 1.12 | S. cerevisiae deletion strains, locus YOL147C, strain pex11, stronger effect = lower value 0.996 | S. cerevisiae deletion strains, locus YOR001W, strain rrp6, stronger effect = lower value 1.02 | S. cerevisiae deletion strains, locus YOR061W, strain CKA2, stronger effect = lower value 0.999 | S. cerevisiae deletion strains, locus YOR069W, strain VPS5, stronger effect = lower value 0.988 | S. cerevisiae deletion strains, locus YOR070C, strain gyp1, stronger effect = lower value 1.02 | S. cerevisiae deletion strains, locus YOR080W, strain dia2, stronger effect = lower value 1.03 | S. cerevisiae deletion strains, locus YOR083W, strain WHI5, stronger effect = lower value 1.02 | S. cerevisiae deletion strains, locus YOR106W, strain vam3, stronger effect = lower value 1.07 | S. cerevisiae deletion strains, locus YOR136W, strain idh2, stronger effect = lower value 0.988 | S. cerevisiae deletion strains, locus YOR144C, strain elg1, stronger effect = lower value 0.993 | S. cerevisiae deletion strains, locus YOR184W, strain ser1, stronger effect = lower value 0.959 | S. cerevisiae deletion strains, locus YOR231W, strain MKK1, stronger effect = lower value 0.952 | S. cerevisiae deletion strains, locus YOR265W, strain rbl2, stronger effect = lower value 1.03 | S. cerevisiae deletion strains, locus YOR270C, strain vph1, stronger effect = lower value 1.12 | S. cerevisiae deletion strains, locus YOR290C, strain snf2, stronger effect = lower value 1.02 | S. cerevisiae deletion strains, locus YOR316C, strain cot1, stronger effect = lower value 0.989 | S. cerevisiae deletion strains, locus YPL051W, strain arl3, stronger effect = lower value 1.01 | S. cerevisiae deletion strains, locus YPL055C, strain LGE1, stronger effect = lower value 1.04 | S. cerevisiae deletion strains, locus YPL078C, strain atp4, stronger effect = lower value 1.03 | S. cerevisiae deletion strains, locus YPL106C, strain sse1, stronger effect = lower value 1 | S. cerevisiae deletion strains, locus YPL240C, strain hsp82, stronger effect = lower value 1.03 | S. cerevisiae deletion strains, locus YPL241C, strain CIN2, stronger effect = lower value 0.996 | S. cerevisiae deletion strains, locus YPL256C, strain CLN2, stronger effect = lower value 0.943 | S. cerevisiae deletion strains, locus YPR119W, strain clb2, stronger effect = lower value 1 | S. cerevisiae deletion strains, locus YPR141C, strain kar3, stronger effect = lower value 0.968 | S. cerevisiae deletion strains, locus YPR163C, strain tif3, stronger effect = lower value 0.999 | S. cerevisiae deletion strains, locus YPR167C, strain met16, stronger effect = lower value 0.99 | S. cerevisiae deletion strains, strain wtn01, stronger effect = lower value 0.998 | S. cerevisiae strains, strain wild type, stronger effect = lower value 0.999
